Source: PubChem (National Center for Advancing Translational Sciences (NCATS))
Pf growth 96h: Primary qHTS for delayed death inhibitors of the malarial parasite plastid, 96 hour incubation | 320,000 tested, 6.9% active | P. falciparum luciferase reporter growth, 96 h | Potency, µM (titrated, usually from 28.7 µM), actives largely listed as inhibitors
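Cell-based qHTS: luciferase-tagged P. falciparum in erythrocytes (2% hematocrit, 0.05% parasitemia final) incubated with compounds for 96 hours, 37 C, 5% CO2; luciferase detection reagent then added and luminescence measured.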
HCV inh: qHTS Assay for Inhibitors of Hepatitis C Virus (HCV). Huh7.5.1 HCVcc-Cre infection, luciferase reporter, 44 h. Potency, µM (top dose mostly 41.8 µM), hits mostly inhibitors. 340,000 tested, 3.4% active. AID 651820, 2012
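Reporter virus HCVcc-Cre (~0.5 moi) infects cells exposed to compound; seeding density 1,000 cells/well with 4 h settling beforehand. Luminescence, 15 sec read, taken 44 h post-infection following a 15 min RT substrate incubation.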
Pf growth 48h: Primary qHTS for delayed death inhibitors of the malarial parasite plastid, 48 hour incubation; P. falciparum luciferase growth in erythrocytes, 48 h; Potency, µM (titrated, usually from 28.7 µM), usual class: inhibitors; 310,000 tested, 5.9% active; AID 504832, 2011
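Luminescence readout; reporter = integrated firefly luciferase in P. falciparum. RBC culture at 2% hematocrit, 0.1% parasitemia final, 37 C/5% CO2; decreased signal taken as growth inhibition.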
AMA1 RON2 block: qHTS for Inhibitors of AMA1-RON; Towards Development of Antimalarial Drug Lead: Primary Screen | Potency, µM (titrated, usually from 58.2 µM), hits mostly inhibitors | AID 720542, 2013 | AlphaScreen AMA1-biotinylated RON2 peptide binding | Plasmodium falciparum AMA1 (3D7) - RON2 peptide interaction | 360,000 tested, 0.2% active; also: nearly all actives have a fitted effect of over 45% in size
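AMA1 (3D7) with his tag at 25 nM final met compounds first, then biotinylated RON2 peptide at 25 nM; detection used donor plus acceptor beads, 10 µg/mL apiece, read by AlphaScreen after 30 min at room temperature.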
Large screens that a line does not name were inactive. In the library only some 11% were active in any assay of this set; here they are far more common. Calls follow the shape of the dose curve; as a rule, active = well fitted curve in the direction sought with a large enough effect; inconclusive = small, poorly fitted or top-dose-only effect, or another doubt; inactive = no such curve, though single readings can be large; an effect the other way counts as inactive or inconclusive.

COc1ccc(N(C(=O)c2snc(C(N)=O)c2N)C(C(=O)NC2CCCC2)c2cc(OC)ccc2OC)c(OC)c1 (stereo not given)	HCV inh inconclusive, Pf growth 48h 1.85µM
CCN(C(=O)CN1C(=O)S/C(=C\c2cccc(OC)c2)C1=O)C1CCS(=O)(=O)C1 (stereo not given)	Pf growth 96h 8.3µM, Pf growth 48h inconclusive
Cc1c(C)n2c(SCC(=O)N3CC(C)OC(C)C3)nnc2[nH]c1=O (stereo not given)	Pf growth 96h 5.22µM, Pf growth 48h inconclusive
CC(C)C[C@H]1C(=O)N2CCC[C@H]2[C@]2(O)O[C@](NC(=O)[C@@H]3C=C4c5cccc6[nH]cc(c56)C[C@H]4N(C)C3)(C(C)C)C(=O)N12	Pf growth 96h 3.7µM, HCV inh inconclusive, Pf growth 48h 2.94µM
CCOC(=O)CCn1c(=S)n(CCC(=O)OCC)c2ccccc21	Pf growth 48h 3.7µM
CC(C)C(C(=O)Nc1nccs1)c1ccc(Cl)cc1 (stereo not given)	Pf growth 96h 9.3µM, HCV inh inconclusive, Pf growth 48h inconclusive
CC(=O)OC1CC(OC2C(O)CC(OC3C(O)CC(OC4CCC5(C)C(CCC6C5CC(O)C5(C)C(C7=CC(=O)OC7)CCC65O)C4)OC3C)OC2C)OC(C)C1OC1OC(CO)C(O)C(O)C1O (stereo not given)	HCV inh 0.56µM (no result: Pf growth 96h, Pf growth 48h)
CC1=C(C(=O)OC(C)C)C(c2cccc([N+](=O)[O-])c2)C(C(=O)OC2CN(C(c3ccccc3)c3ccccc3)C2)=C(N)N1 (stereo not given)	Pf growth 48h 7.6µM (no result: HCV inh, AMA1 RON2 block)
CCOc1ccc2[nH]c(C(=O)N/N=C/c3cc(OC)c(OC)c(OC)c3)cc2c1	Pf growth 96h 12µM, HCV inh inconclusive (no result: Pf growth 48h)
C[C@@H]1CCC2[C@@H](C)[C@@H](O)O[C@@H]3O[C@@]4(C)CC[C@@H]1[C@@]23OO4 (stereo not given in full)	Pf growth 96h 0.0004µM, Pf growth 48h 0.0005µM (no result: HCV inh, AMA1 RON2 block)
CCOC(=O)C1=C(c2ccccc2)N=c2s/c(=C\c3ccco3)c(=O)n2C1c1cccs1 (stereo not given)	AMA1 RON2 block inconclusive
N#Cc1c(N2CCN(C(=O)c3ccco3)CC2)nc(-c2ccccc2)c2c1CCCC2	HCV inh inconclusive, Pf growth 48h inconclusive
CC(C)n1c2ccccc2c2cc([N+](=O)[O-])ccc21	Pf growth 96h 4.7µM, HCV inh 8.9µM, Pf growth 48h inconclusive
Fc1ccc(NC(=S)Nc2ccccc2OC(F)F)cc1Cl	Pf growth 96h inconclusive, HCV inh inconclusive, Pf growth 48h inconclusive
COc1ccc(-n2nc(C(=O)NCC(=O)Nc3cc(C)ccc3OC)c3ccccc3c2=O)c(OC)c1	Pf growth 96h inconclusive, Pf growth 48h 11.7µM
Cc1cc(C)c2sc(N(CCCN(C)C)C(=O)c3ccc(S(=O)(=O)N4CCCc5ccccc54)cc3)nc2c1	Pf growth 96h inconclusive, HCV inh inconclusive, Pf growth 48h 9.3µM, AMA1 RON2 block inconclusive
COc1ccccc1Nc1nnc(SCC(=O)c2c(N)n(C3CC3)c(=O)[nH]c2=O)s1	none (no result: Pf growth 96h, Pf growth 48h)
COc1ccccc1N1C(C)=CC(=C(C#N)c2nc3ccccc3s2)C=C1C	Pf growth 96h inconclusive, HCV inh inconclusive, Pf growth 48h 9.3µM
CCOc1ccc(C2C(C#N)=C(N)SC(N)=C2C#N)cc1OCC	Pf growth 48h inconclusive
CCN(CC)CCOc1ccc(Br)cc1	Pf growth 96h 2.62µM, HCV inh inconclusive
Cc1ccc(C)c2c1cc(C)c1nnc(SCC(=O)Nc3nc4c(s3)CCCC4)n12	none
Cc1cccc(-n2c(C)cc(/C=C3\NC(=O)NC3=O)c2C)c1	HCV inh inconclusive
C=CCn1c(CCCNC(=O)CCC)nc2ccccc21	none
CN1CCC(=NNC(=O)C(=O)Nc2ccccc2F)CC1	none
CC(C)(C)C(=O)CN1C(=O)NC(C)(Cc2ccc3c(c2)OCO3)C1=O (stereo not given)	none
OC(CN1CCOCC1)c1ccc(F)cc1 (stereo not given)	none
O=C(CNC(=S)N(Cc1ccccc1F)C1CCCCC1)NCC1CCCO1 (stereo not given)	Pf growth 48h inconclusive
Cc1c(NC(=O)c2ccccc2)cccc1[N+](=O)[O-]	none
COc1ccc(-c2cc3ccccc3nc2N)cc1OC	Pf growth 96h inconclusive, HCV inh 11µM
COc1ccc(NC(=O)C2(C)CCCN(C(C)C)C2)cc1F (stereo not given)	none (no result: Pf growth 96h, HCV inh, Pf growth 48h)
Cc1ccc(CNc2ncc(-c3ccccc3)n2C)o1	HCV inh inconclusive, AMA1 RON2 block inconclusive
CN(C)S(=O)(=O)c1cccc(NC(=O)COC(=O)/C=C/c2ccc([N+](=O)[O-])cc2)c1	none
CN1/C(=C\C(=O)CSc2nnc(NCc3ccccc3)s2)C(C)(C)c2ccccc21	Pf growth 96h 6.57µM, HCV inh inconclusive, Pf growth 48h 7.38µM
C#CC(=O)N(c1ccc(OC)cc1OC)C(C(=O)NC1CCCC1)c1cccs1 (stereo not given)	HCV inh 1.26µM
O=C(Nc1cccnc1)C1CC(=O)N(c2ccc(F)cc2)C1 (stereo not given)	none
COc1cc(C2=NC(CO)(CO)CO2)cc(OC)c1OC	none
CCOc1ccc(CCN2C(=S)N([C@@H](Cc3ccc(O)cc3)CN3CCCC3CN3C(=S)NC[C@@H]3Cc3ccc(O)cc3)C[C@@H]2CC(C)C)cc1 (stereo not given in full)	HCV inh 4.5µM (no result: Pf growth 96h, Pf growth 48h)
CO/N=C/CC(=O)c1ccc([N+](=O)[O-])c(CS(=O)(=O)c2ccc(Cl)cc2)c1	Pf growth 96h inconclusive, HCV inh inconclusive, Pf growth 48h 15µM
CCCCN1C(=O)C2(NNc3ccccc3O2)c2ccccc21 (stereo not given)	HCV inh inconclusive, Pf growth 48h 10µM (no result: Pf growth 96h)
COc1ccccc1NC(=O)NCc1ccccc1F	none
CCOC(=O)N1CCN(C(=O)CNC(=O)c2nn(-c3ccc(OC)cc3OC)c(=O)c3ccccc23)CC1	Pf growth 96h 1.04µM, Pf growth 48h inconclusive
O=S(=O)(NCCc1ccccc1)c1cccs1	none
COC(=O)C1=C(c2ccc(F)cc2OCc2ccccc2)C[C@@H]2CC[C@H]1N2C(=O)N1CCOCC1	Pf growth 96h inconclusive, Pf growth 48h 6.6µM
COCC1CCN(Cc2c(C(=O)N3CCc4ccccc4C3)nc3ccc(Cl)cn23)C1 (stereo not given)	Pf growth 96h inconclusive, Pf growth 48h inconclusive
CCOc1ccc(Nc2ccc(N3C(=O)CCC3=O)cc2[N+](=O)[O-])cc1	Pf growth 96h inconclusive
O=C(O)CSCC(=O)N1CCCN(c2ccc(C(F)(F)F)cn2)CC1	none
